# Experimental data as given in PubChem BioAssay (NCATS).
# Records with an inconclusive call do not appear. Values without a mark were called inactive. Active and inactive are the calls of the source. The call rests on the fitted dose curve; in most records, active means well fitted cell-killing curve with a large enough effect; inconclusive means small, poorly fitted or top-dose-only effect; inactive means flat fitted curve, though single readings scatter.
# Test: qHTS of pediatric cancer cell lines to identify multiple opportunities for drug repurposing: Primary screen for U-2 OS cells (AID 1347096); further: nearly all actives have a fitted effect of over 50% in size;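 on activity change, negative = cytotoxic: plate controls were DMSO wells for no effect and bortezomib positive control wells for full effect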
# Conditions: U-2 OS viability, CellTiter-Glo luminescence, 48 h; series mostly up to 46 µM; activity change, negative = cytotoxic: at the top concentration
# Text: Drug repurposing or repositioning has been offered as a strategy for drug development in oncology programs. This approach has special potential for childhood cancers and other rare or orphan diseases, where the expected return on new drug development has been a disincentive to pharmaceuticals.
# In this project we exploit the poly-pharmacology of drugs to discover new indications via phenotypic screening of a panel of 19 well-characterized cell lines derived from solid tumors seen in children and adolescents. The goal is to identify approved drugs with previously unrecognized anticancer properties that has the potential to reveal new mechanisms and biological processes involved in carcinogenesis or drug resistance. We employed a titration-based paradigm (quantitative high-throughput screening or qHTS), where all compounds were tested at multiple concentrations for their effect on cell viability. Concentration-response curves (CRCs) were derived directly from the primary screen, and both potency and efficacy values were used to identify compounds with robust bioactivity profiles. We screened the NIH Chemical Genomics Center (NCGC) Pharmaceutical Collection (NPC) and Mechanism Interrogation Plate (MIPE) small molecule collections of approved and investigational compounds against these cell lines; and measured metabolically active cells after 48 hours of compound treatment as a proxy for cell viability.
# Assay Submitter: Nathalia J. Martinez, National Center for Advancing Translational Sciences, National Institutes of Health, Rockville, MD, USA; email: natalia.martinez@nih.gov
# [1] Shen, M et al. Quantitative high-throughput phenotypic screening of pediatric cancer cell lines identifies multiple opportunities for drug repurposing. Oncotarget 2017 Dec 19;9(4):4758-4772. PMID 29435139.
# The cells were obtained from University of North Carolina (UNC), Pediatric Preclinical Testing Program (PPT), and Coriell Institute (CI).
# qHTS cell viability assay:
# Cells were assayed in growth media at a density of 500-1,000 cells/well. Five microliters of cells were dispensed into 1,536-well, white, solid-bottom, TC-treated plates (Greiner Bio One) using a multidrop dispenser and incubated at 37 degrees C, 5% CO2, under a humidified atmosphere for 5 hours. Twenty-three nanoliters of compounds and controls (neutral control DMSO or positive control bortezomib at final concentration of 2.3 µM) were subsequently transferred by Kalypsys pintool. For primary screens, the MIPE collection was tested at 11-point dilutions (final concentrations range from 0.78 nM to 46 µM) and the NPC collection at 8-point dilutions (final concentrations range from 0.59 nM to 46 µM). Compounds tested in follow-up screens were assayed at 11-point dilutions. Cells were incubated for 48 hours, followed by addition of 3 µL of CellTiter-Glo (Promega). After a 15 min incubation at room temperature, samples were analyzed for luminescence intensity using a ViewLux High-throughput CCD imager equipped with clear filters.
# Potency means the concentration at half of the fitted maximal effect.
SMILES,"activity change, negative = cytotoxic",Potency
C=CCN1C[C@H](C)N([C@H](c2ccc(C(=O)N(CC)CC)cc2)c2cccc(OC)c2)C[C@H]1C,5.03%,–
Nc1nc(N)nc(NC2CC2)n1,-9.92%,–
CCN[C@H](C)Cc1cccc(C(F)(F)F)c1,-2.24% [at 92.7 µM],–
NC(=O)c1cc([N+](=O)[O-])cc([N+](=O)[O-])c1,6.48%,–
[N-]=[N+]=CC(=O)OC[C@H](N)C(=O)O,-9.31%,–
O=c1oc2ccccc2c(O)c1Cc1c(O)c2ccccc2oc1=O,2.65%,–
CC(NC(C)(C)C)C(=O)c1cccc(Cl)c1 (stereo not given),–,inactive
c1ccc(N2CCNCC2)cc1,18.7%,–
CCCCCCC(=O)CCCCCC/C=C/C[C@@H](O)[C@H](O)[C@@](N)(CO)C(=O)O,-0.627% [at 16.1 µM],–
CN1C(=O)CCS(=O)(=O)C1c1ccc(Cl)cc1 (stereo not given),–,inactive
CN1CC[C@]23c4c5ccc(O)c4O[C@H]2[C@@H](O)C=C[C@H]3[C@H]1C5,-12.3% [at 92.7 µM],–
COc1cc(OC)c(OC)cc1C=O,–,inactive
C[C@](O)(CS(=O)(=O)c1ccc(F)cc1)C(=O)Nc1ccc(C#N)c(C(F)(F)F)c1,–,14.8 µM (active)
C[C@@H]1CC2=CC(=O)CC[C@@H]2[C@H]2CC[C@@]3(C)[C@@H](CC[C@]3(C)O)[C@@H]21,-9.33%,–
O=C1OC(c2ccc(O)c(S(=O)(=O)O)c2)(c2ccc(O)c(S(=O)(=O)O)c2)c2c(Br)c(Br)c(Br)c(Br)c21,3.61%,–
C[C@]12CC[C@@H]3c4ccc(OC(=O)N(CCCl)CCCl)cc4CC[C@H]3[C@@H]1CC[C@@H]2OP(=O)(O)O,23.3%,–
CCC(C)(C)c1ccc(O)cc1,9.22%,–
COP(=S)(OC)Oc1cc(Cl)c(Cl)cc1Cl,6%,–
O=C(O)c1ccc(=O)[nH]c1,14.1%,–
CCN(CCO)CCn1c(Cc2ccccc2)nc2c1c(=O)n(C)c(=O)n2C,10.4%,–

SMILES,"activity change, negative = cytotoxic",Potency
Clc1cccc(SC2CCNCC2)n1,1.87%,–
COc1cccc(C(=O)CCN[C@@H](C)[C@H](O)c2ccccc2)c1,7.84%,–
ClCCN1CCCC1,13.1%,–
CC(C)=CC1C(C(=O)OCN2C(=O)C3=C(CCCC3)C2=O)C1(C)C (stereo not given),-12.9%,–
CC(C)(C)NCC(O)c1cc(Cl)c(N)c(C(F)(F)F)c1 (stereo not given),9.15%,–
COC(=O)[C@@H](N)CCCN/C(N)=N/[N+](=O)[O-],1.78%,–
Oc1ccc(Cl)cc1,9.24%,–
O=C(O)CCCc1ccc(N(CCCl)CCCl)cc1,–,inactive
COC1CC(=C(c2cccs2)c2cccs2)C[N+](C)(C)C1 (stereo not given),-0.931%,–
C[C@]12CC[C@@H]3c4ccc(OC(=O)N(CCCl)CCCl)cc4CC[C@H]3[C@@H]1CC[C@@H]2O,15.9%,–
CCC(CC)(CNC(=O)CCCO)c1cccc(OC)c1,5.57%,–
CC(=O)C1CCOC1=O (stereo not given),7.71%,–
CCOP(=S)(OCC)Oc1ccc2c(C)c(Cl)c(=O)oc2c1,14.5%,–
CC(Cc1ccccc1)N(C)Cc1ccco1 (stereo not given),6.7%,–
Clc1ccc(C(c2ccc(Cl)cc2)C(Cl)(Cl)Cl)cc1,-13.5%,–
CC(C(=O)c1ccccc1)N(C)C (stereo not given),7.45%,–
CC[N+]1(CC)CCC(OC(=O)C(O)(c2ccccc2)c2ccccc2)C1 (stereo not given),6.18%,–
O=C1CN=C(c2ccccc2)c2cc([N+](=O)[O-])ccc2N1,-9.19%,–
CCc1cc2c(s1)-n1c(C)nnc1CN=C2c1ccccc1Cl,10.1%,–
CCC(C)C(C)(COC(N)=O)COC(N)=O (stereo not given),-3.93%,–
